Compounds without any hit were thinned out: in the full panel of roughly 83,000, 20% have a hit.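 Cells were grown in 96-well plates and exposed to the test compound at a single concentration for 48 hours; results are reported as percent growth, with values below 10 considered active.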 Values without a mark were called inactive. Calls of active or inactive are those of the source.
Legend:
Assay in all cases: NCI-60 one-dose screen, 48 h (100 = growth as untreated, 0 = no growth, -100 = all killed)
Settings in all cases: 10 µM unless noted
NCI-H23 lung = system: NCI-H23 lung
NCI-H226 lung = system: NCI-H226 lung
NCI-H322M lung = system: NCI-H322M lung
HOP-62 NSCLC = system: HOP-62 NSCLC
NCI-H460 lung = system: NCI-H460 lung
HOP-92 NSCLC = system: HOP-92 NSCLC
A549/ATCC NSCLC = system: A549/ATCC NSCLC
786-0 renal = system: 786-0 renal
COLO 205 colon = system: COLO 205 colon
DU-145 prostate = system: DU-145 prostate
K-562 leukemia = system: K-562 leukemia
MALME-3M melanoma = system: MALME-3M melanoma
MDA-MB-231 breast = system: MDA-MB-231 breast
RXF 393 renal = system: RXF 393 renal
SF-268 CNS = system: SF-268 CNS
SF-295 CNS = system: SF-295 CNS
SF-539 CNS = system: SF-539 CNS
M14 melanoma = system: M14 melanoma
UACC-257 melanoma = system: UACC-257 melanoma

Row | Structure (SMILES) | growth (NCI-H23 lung) [%] | growth (NCI-H226 lung) [%] | growth (NCI-H322M lung) [%] | growth (HOP-62 NSCLC) | growth (NCI-H460 lung) | growth (HOP-92 NSCLC) | growth (A549/ATCC NSCLC) | growth (786-0 renal) | growth (COLO 205 colon) | growth (DU-145 prostate) [%] | growth (K-562 leukemia) | growth (MALME-3M melanoma) | growth (MDA-MB-231 breast) [%] | growth (RXF 393 renal) | growth (SF-268 CNS) [%] | growth (SF-295 CNS) | growth (SF-539 CNS) | growth (M14 melanoma) | growth (UACC-257 melanoma) [%]
1 | COc1c(Br)cc(C(c2cc(Br)c(OC)c(Br)c2)c2ccccc2C(=O)O)cc1Br | 97.3 | 99.8 | 102 | 94.1% | 105% | 55.7% | 98.7% | 100% | 110% | 111 | 89.6% | 91.3% | 102 | 107% | 98.8 | 96% | 92.2% | 95.4% | –
2 | Cc1ccc(NC(=O)c2sc3nc4c(cc3c2N)C(=O)CCC4)cc1 | 64.9 | 83.7 | 55.8 | 114% | 29% | 48.1% | 37% | 94.5% | 23.9% | 96.4 | 53.1% | 89.1% | 78 | 108% | 110 | 47.1% | 93.5% | 85.3% | 74
3 | Nc1ccccc1C#Cc1ccccc1C#Cc1ccc(OCCCCCCOc2ccc(C#Cc3ccccc3C#Cc3ccccc3N)cc2)cc1 | 95.3 | 99.6 | 106 | 93.9% | 114% | 88.8% | 106% | 89.8% | 96.7% | 121 | 121% | 97.2% | 86 | 75.3% | 121 | 106% | 97.8% | 108% | 101
4 | Oc1c(N=Nc2nn[nH]n2)ccc2ccccc12 | 72.8 | 81.4 | 57.9 | 85.4% | 73% | 77.1% | 77.8% | 102% | 54% | 96.6 | 97.2% | 9.84% (active) | 60.4 | 87.4% | 93.8 | 65.4% | 95.3% | 62.1% | –
5 | Cc1nn(-c2ccccc2)c2nc(N)c(C3=NCCO3)nc12 | 96.9 | 93.6 | 89.5 | 81.2% | 97.7% | 43.6% | 86.5% | 99.7% | 94.1% | 114 | 102% | 88.6% | 87 | 108% | 111 | 90.8% | 99.6% | 105% | –
6 | COP(=O)(OC)C(c1ccc(O)cc1)(c1ccc(O)cc1)c1ccc(O)cc1 | 114 | 99.7 | 103 | 83.3% | 113% | 79.3% | 99.9% | 82.4% | 123% | 105 | 90.6% | 127% | 93.7 | 67.2% | 106 | 82.7% | 107% | 86% | 100
7 | O=CN1N=C(c2ccc(Cl)cc2)CC1c1cccc(Nc2ccnc3cc(Cl)ccc23)c1 (stereo not given) | 11.6 | 24.4 | 42.4 | 8.16% (active) | 11.1% | 21.5% | 20.9% | 20.5% | -26.9% (active) | 14 | 3.74% (active) | 8.98% (active) | 30.6 | -0.443% (active) | 36.7 | -10.4% (active) | -25.9% (active) | 16.2% | 12.1
8 | CC(C)=CCCC(C)c1ccc(C)c2c1OCN(CC1CCNCC1)C2 (stereo not given) | 81.9 | 103 | 99.1 | 95.4% | 24.6% | 12.3% | 54.1% | -60.1% (active) | 75.9% | 93.9 | 0.575% (active) | 94.1% | 68.8 | 55.2% | 93 | 98.7% | 76.9% | -95.4% (active) | 24.6
9 | COc1cccc(/C=C2\Cc3ccccc3C2=O)c1 | 106 | 107 | 110 | 96.4% | 105% | 85.7% | 87% | 101% | 115% | 104 | 93.8% | 97% | 104 | 103% | 109 | 94.6% | 101% | 109% | –
10 | COc1ccc(/C=C2\CCc3ccccc3C2=O)cc1 | 90.3 | 103 | 98.1 | 85.8% | 102% | 84.2% | 77.4% | 91.5% | 106% | 98.2 | 20.7% | 86.1% | 87.3 | 103% | 100 | 32.5% | 105% | 99.2% | –
11 | O=[N+]([O-])c1ccc(NS(=O)(=O)c2ccc(Cl)c(Cl)c2)cc1 | 81.5 | 82.5 | 111 | 82% | 77.7% | -1.71% (active) | 75.1% | 76.5% | 122% | 94 | 66.3% | 88% | 76 | 93.2% | 97 | 50.3% | 82.6% | 79% | –
12 | O=C(N/N=C/c1cccc(O)c1O)c1ccccc1 | 28.2 | 17.3 | 13.9 | 25.9% | 3.29% (active) | -4.33% (active) | 6.43% (active) | 22% | 5.29% (active) | 33 | 15.6% | 20.4% | 30.6 | 29.7% | 18.4 | -1.63% (active) | 6.6% (active) | 15% | –
13 | COc1ccc2nc(-c3ccc(Cl)cc3)cc(-c3nnc(SCC(=O)Nc4ccc(C(C)=O)cc4)n3-c3ccccc3)c2c1 | 100 | 99.1 | 91.5 | 100% | 102% | 111% | 93.2% | 91.4% | 101% | 105 | 104% | 92.9% | 86.8 | 102% | 87.3 | 102% | 85.4% | 93.8% | 110
14 | COc1cccc(CCN2C(=O)CCC3=C2CCC3=O)c1 | 96.9 | 97.4 | 101 | 102% | 115% | 86% | 112% | 97.6% | 108% | 114 | 106% | 100% | 78.2 | 112% | 119 | 97.6% | 97.8% | 83.8% | –
15 | O=C(NCCNC(=O)Oc1cccc2ccccc12)Oc1cccc2ccccc12 | 91.2 | 79 | 99.1 | 84.7% | 106% | 79.8% | 93.4% | 106% | 94.7% | 112 | 102% | 141% | 68.8 | 104% | 83.9 | 111% | 101% | 107% | 88.3
16 | CC(=O)/C(=C/c1ccc(Cl)cc1)C(=O)c1ccccc1 | 88.6 | 107 | 101 | 95.5% | 99.7% | 62.5% | 94.8% | 93.9% | 111% | 99.6 | 61.8% | 103% | 96.1 | 100% | 82.8 | 60.2% | 101% | 86% | –
